High-throughput results (PubChem)
PAFAH1B2 inh: inhibitors of human PAFAH1B2; inhibition, % at 3.39 µM; 340,000 tested, 1.2% active; recombinant PAFAH1B2, FP-rhodamine activity probe, fluorescence polarization; P68402;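 active means inhibition above the mean of all tested compounds plus 3 SD, cut at about 24% in these data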
HTRA1 inh: inhibitors of human serine peptidase HTRA1; recombinant HTRA1, FP-rhodamine activity-based probe, fluorescence polarization; inhibition, % at 5.96 µM; 340,000 tested, 0.5% active; in the data active means inhibition above about 36%
Target sequence (Q92743 whole entry, looked up): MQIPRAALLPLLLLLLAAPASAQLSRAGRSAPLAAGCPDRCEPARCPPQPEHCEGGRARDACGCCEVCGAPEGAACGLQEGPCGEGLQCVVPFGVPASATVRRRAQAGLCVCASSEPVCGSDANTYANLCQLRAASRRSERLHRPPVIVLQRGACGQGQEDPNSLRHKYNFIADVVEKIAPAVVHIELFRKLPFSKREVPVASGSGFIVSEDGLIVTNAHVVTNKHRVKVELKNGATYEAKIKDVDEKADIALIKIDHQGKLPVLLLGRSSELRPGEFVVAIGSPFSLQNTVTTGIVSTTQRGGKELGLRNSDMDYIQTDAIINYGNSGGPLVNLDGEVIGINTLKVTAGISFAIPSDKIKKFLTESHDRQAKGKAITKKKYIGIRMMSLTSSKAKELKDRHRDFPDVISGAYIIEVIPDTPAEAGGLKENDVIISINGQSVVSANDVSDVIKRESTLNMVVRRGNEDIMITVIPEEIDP
PAFAH2 inh: inhibitors of human PAFAH2; recombinant PAFAH2, FP-rhodamine activity probe, fluorescence polarization; inhibition, % at 3.39 µM; AID 492956; 340,000 tested, 0.99% active;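 active means inhibition above the mean over all tested compounds plus 3 SD, cut at about 30% in these data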;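 further: inhibitors block probe labeling of enzyme so polarization drops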
DAGLB inh: diacylglycerol lipase beta (human) inhibition; inhibition, % at 5.17 µM; AID 504411; HEK293T DAGLB membrane lysate, EnzChek fluorogenic substrate; Q8NCG7; 340,000 tested, 0.059% active; in the data active means inhibition above about 34%
PAFAH1B3 FP inh: inhibitors of human PAFAH1B3; Q15102; recombinant PAFAH1B3, FP-rhodamine probe, fluorescence polarization; inhibition, % at 3.39 µM; 340,000 tested, 0.28% active;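 active means inhibition above the screen-wide average of all tested compounds plus 3 SD, cut at about 25% in these data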
pPAFAH inh: inhibitors of human plasma PAF acetylhydrolase (pPAFAH) | 330,000 tested, 1.5% active | recombinant pPAFAH, FP-rhodamine probe fluorescence polarization | inhibition, % at 3.39 µM | AID 463082;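 active means inhibition above the mean inhibition across the screen plus 3 SD, cut at about 25% in these data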;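 further: inhibitors block binding of the rhodamine activity-based probe so polarization drops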
DAGLB confirm: DAGLB (human) inhibition, confirmation screen; shares compounds with DAGLB inh; HEK293T DAGLB membrane lysate, EnzChek fluorogenic substrate; inhibition, % at 5.17 µM; 190 tested, 73% active;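 active means mean inhibition over triplicate wells above a set limit taken from the primary lipase screen, cut at about 34% in these data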
HTRA1 inh conf: HTRA1 (human) inhibition, confirmation; inhibition, % at 5.96 µM; 1,600 tested, 66% active; shares compounds with HTRA1 inh; recombinant HTRA1, FP-rhodamine activity-based probe, fluorescence polarization;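 active means mean inhibition over three repeats above a set limit taken from the earlier primary screen, cut at about 37% in these data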;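 further: inhibitors block probe binding so polarization drops and inhibition rises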
Numbers stand for hits; - = inactive; . = no result shown. The list is not random: actives were taken first. Their share in the collection is about 2.8%.

SMILES	PAFAH1B2 inh	HTRA1 inh	PAFAH2 inh	DAGLB inh	PAFAH1B3 FP inh	pPAFAH inh	DAGLB confirm	HTRA1 inh conf
CC1CC(C)CN(C(=O)c2ccc3c(c2NCCO)C(=O)c2ccccc2C3=O)C1 (stereo not given)	-	41	-	44	-	-	63	53
O=C1c2cccc(Cl)c2C(=O)c2c1cccc2N1CCCC1	-	65	-	44	-	-	64	65
[O-][n+]1cccc2c(Br)cc(Br)c(O)c21	-	72	-	-	-	34	.	41
S=C(Nc1ccc(Cl)cc1)NC1CCCCC1	-	-	-	-	-	-	.	.
O=C(O)c1ccccc1C(=O)NCc1c(Cl)cccc1Sc1ccc(Cl)cc1	-	-	-	-	-	-	.	.
Cc1[nH]n2c(=O)cc(-c3ccc([N+](=O)[O-])cc3)nc2c1-c1ccccc1	-	40	-	48	-	33	42	87
COc1ccc(CNC(=O)C(C)OC(=O)CCN2C(=O)C3CC=CCC3C2=O)cc1 (stereo not given)	-	-	-	-	-	-	.	.
Nc1[nH]n(-c2ccccc2)c(=O)c1N=Nc1ccc2ncsc2c1	-	36	-	-	-	-	.	-
CCOC(=O)[C@H]1[C@H]2COc3cc(OC)ccc3[C@@H]2N2C(=O)CN(Cc3ccc(OC)cc3)C(=O)[C@@]12C	-	-	-	-	-	-	.	.
COc1cc(OC)cc(C(=O)NNC(=O)c2cc3ccccc3cc2O)c1	-	-	-	-	-	.	.	.
Cc1ccc(S(=O)(=O)/N=C2\C=C(Nc3cccc(C(=O)O)c3)C(=O)c3ccccc32)c(C)c1	30	58	58	46	63	27	46	63
NC(=O)NC(CC(=O)NNC(=O)c1ccccn1)c1ccccc1Cl (stereo not given)	-	-	-	-	-	-	.	.
CCOC(=O)c1ccc(NS(=O)(=O)c2cc(-c3nnnn3CC)ccc2OC)cc1	-	-	-	-	-	-	.	.
COC(=O)C1=C(C(=O)OC)SC(=C2C(=S)C(C)(C)N(C(=O)C3CC3)c3ccccc32)S1	-	45	-	41	-	-	47	52
O=C(NC1CCCCC1)N1CCN(c2ccccc2Cl)CC1	-	-	-	-	-	-	.	.
O=C(O)c1ccccc1NS(=O)(=O)c1ccc(N/N=C/c2ccc(O)c(O)c2)c([N+](=O)[O-])c1	59	66	72	52	58	.	59	143
c1ccc(-c2nnc(-c3ccccn3)nc2NC2CCCCC2)cc1	-	65	-	-	-	-	.	80
Nc1nc(-c2ccccc2)c(N=Nc2cccc3ccccc23)s1	-	76	-	61	-	31	66	80
COCCn1c(C)cc(/C=N/NC(=O)c2cc3ccccc3cc2O)c1C	-	44	-	-	-	-	.	-
N/C(Cc1ccc([N+](=O)[O-])cc1)=N\OC(=O)c1ccc([N+](=O)[O-])cc1	-	-	-	-	-	-	.	.
O=C(COC(=O)c1cc(S(=O)(=O)N2CCOCC2)c(Cl)cc1Cl)c1ccc[nH]1	-	-	-	-	-	-	.	.
O=C(O)c1cccc(Cn2c(Cl)c(/C=N/NC(=O)c3cc4ccccc4cc3O)sc2=O)c1	-	50	-	-	-	33	.	55
CC1CCCCC1NC(=O)Cn1cnc2sccc2c1=O (stereo not given)	-	-	-	-	-	.	.	.
CCOc1ccccc1N1CCN(C2=C(NS(=O)(=O)c3cccs3)C(=O)c3ccccc3C2=O)CC1	-	63	-	44	-	-	39	68
CCOC(=O)C1CCN(S(=O)(=O)c2c(Cl)ccc3nonc23)CC1	-	-	-	-	-	-	.	.
SMILES	PAFAH1B2 inh	HTRA1 inh	PAFAH2 inh	DAGLB inh	PAFAH1B3 FP inh	pPAFAH inh	DAGLB confirm	HTRA1 inh conf
O=[N+]([O-])c1ccccc1N/N=C/c1c[nH]c2ccccc12	-	78	-	58	-	25	61	76
CCc1ccc2c(c1)C1(C(=O)N2)N2CCCC2C(C(=O)c2ccc3ccccc3c2)C12C(=O)Nc1ccccc12 (stereo not given)	-	-	-	-	-	-	.	.
Cc1ccc(-n2c(C)cc(=O)cc2C)cc1[N+](=O)[O-]	-	-	-	-	-	-	.	.
O=C(COC(=O)c1ccc(-c2ccccc2)cc1)Nc1ccccc1-c1ccccc1	-	-	-	-	-	-	.	.
O=C(Cc1ccccc1)Nc1ccc(N2CCOCC2)cc1	-	-	-	-	-	-	.	.
Cc1ccc(S(=O)(=O)/N=C2\C=C(Nc3cccc(C(=O)O)c3)C(=O)c3ccccc32)cc1	36	52	51	37	65	-	40	-
CC(C1SC(=S)NC1=O)C1SC(=S)NC1=O (stereo not given)	.	60	.	44	.	.	37	47
Cc1cc(-c2csc(N)n2)c(C)n1CCC(C)C	-	53	-	-	-	-	.	63
CC(Sc1nnc(-c2ccco2)n1C)C(=O)Nc1nccs1 (stereo not given)	-	-	-	-	-	-	.	.
O=C(CSc1n[nH]c(-c2ccco2)n1)Nc1ccccc1	-	-	-	-	-	-	.	.
CC1(C)CC(=O)C2=C(C1)N=C1c3ccccc3C(=O)C1C2c1ccc(Cl)cc1 (stereo not given)	-	52	-	37	-	-	35	51
Oc1ccc(NCc2cccs2)cc1	-	37	-	-	-	28	.	-
Cc1cc(C(C)(C)C)ccc1OC(=O)C1=CC=CN2CCS(=O)(=O)N=C12	-	-	-	-	-	.	.	.
COc1ccc(C2CC(c3ccccc3)=NN2c2ccc(C(N)=O)cc2)cc1 (stereo not given)	-	-	-	-	-	-	.	.
CC(C)COC(=O)N(C)C[C@H]1OCc2cnnn2CCCC(=O)N([C@H](C)CO)C[C@@H]1C	.	-	.	-	.	.	.	.
C=CC#CC[N+]1(CC#Cc2ccccc2)CCOCC1	-	57	-	-	-	.	.	65
Cc1ccccc1C(C)NS(=O)(=O)c1ccc2c(c1)OCCO2 (stereo not given)	-	40	-	-	-	-	.	-
Cc1cccc(OCCn2nnc3ccccc32)c1C	-	-	-	-	-	-	.	.
COc1ccc(C)cc1NC(=O)CNc1ccc(C(C)=O)cc1	-	-	-	-	-	-	.	.
N#C/C(=C\c1ccc(O)c(O)c1)C(=O)NCCCc1ccccc1	38	66	-	40	-	27	-	77
COc1cc(/C=N/NC(=O)c2cc3ccccc3cc2O)ccc1OCCN1CCCCC1	-	48	-	-	-	-	.	-
Nc1cc([N+](=O)[O-])cc2oc(-c3ccccc3)cc12	-	45	-	37	-	-	37	38
CC1=C(O)C(=O)C(c2c(C)cc(C)c(Br)c2C)=C(O)C1=O	.	84	.	43	.	.	-	74
O=S(=O)(NCc1nnnn1-c1ccc(F)cc1)c1ccc(F)cc1	.	-	.	-	.	.	.	.
COc1ccc(C/C(N)=N/n2cnnc2)cc1Cl	-	-	-	-	-	-	.	.
